Over roughly 110,000 compounds, “z-score” has its median near -0.1; the highest 2% begin near 2. This is one part of a sample in which the highest values are shown more often than they occur. The source made the active and inactive calls.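 The calls were made as follows: active = z-score in the third read window above 3 or below -3; inactive = the rest.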

The target of this assay is Metabotropic glutamate receptor 8 (Rattus norvegicus) (UniProt P70579). Put plainly: rat mGluR8 modulators via GIRK flux, primary screen, cell-based, thallium flux, HTS (AID 488969). To be noted: HEK293 rat mGluR8, GIRK (G protein-gated inwardly rectifying potassium channel) thallium flux, FluoZin2; at 10 µM; stronger effect = higher value; submaximal glutamate (EC20) added with thallium.
Sequence of Metabotropic glutamate receptor 8 (Rattus norvegicus) (P70579 whole entry, looked up): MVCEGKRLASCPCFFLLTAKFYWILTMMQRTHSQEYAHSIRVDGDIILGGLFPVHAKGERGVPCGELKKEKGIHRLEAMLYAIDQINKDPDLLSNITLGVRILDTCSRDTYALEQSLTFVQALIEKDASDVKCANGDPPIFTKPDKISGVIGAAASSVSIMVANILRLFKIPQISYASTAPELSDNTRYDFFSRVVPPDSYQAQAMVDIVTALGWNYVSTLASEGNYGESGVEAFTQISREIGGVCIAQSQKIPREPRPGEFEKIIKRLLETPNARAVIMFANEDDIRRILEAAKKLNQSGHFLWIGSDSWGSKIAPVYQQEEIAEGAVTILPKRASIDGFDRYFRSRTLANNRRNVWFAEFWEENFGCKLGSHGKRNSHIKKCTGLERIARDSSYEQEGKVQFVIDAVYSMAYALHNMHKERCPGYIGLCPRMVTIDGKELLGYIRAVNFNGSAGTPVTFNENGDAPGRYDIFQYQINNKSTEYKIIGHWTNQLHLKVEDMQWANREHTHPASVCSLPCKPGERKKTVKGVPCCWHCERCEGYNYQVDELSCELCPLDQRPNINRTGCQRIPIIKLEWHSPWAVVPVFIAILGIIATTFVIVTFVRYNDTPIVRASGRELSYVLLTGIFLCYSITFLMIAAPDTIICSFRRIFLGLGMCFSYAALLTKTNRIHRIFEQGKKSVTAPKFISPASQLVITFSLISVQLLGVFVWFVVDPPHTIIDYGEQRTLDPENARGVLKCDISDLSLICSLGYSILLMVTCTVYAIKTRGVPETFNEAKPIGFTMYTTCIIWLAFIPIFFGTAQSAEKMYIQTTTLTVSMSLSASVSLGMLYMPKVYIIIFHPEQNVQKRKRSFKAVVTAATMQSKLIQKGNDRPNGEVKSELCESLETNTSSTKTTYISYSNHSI
For the compound `COCCNC(=O)Nc1ccc2nc(-c3cccs3)c(-c3cccs3)nc2c1`, the z-score was -0.235.

`Oc1[nH]c2ccccc2c1N=NC(=S)NCC1CCCO1` (stereo not given): the z-score was 3.01 (active).

`CCCc1cc(=O)[nH]c(SCC(=O)N(Cc2ccccc2)C(C)C)n1`: the z-score is -0.715.

On to `CC(C)NC(=S)N/N=C/c1ccc(N2CCOCC2)cc1`, for which the z-score is 0.522.

With `Clc1ccc(/C=N/Nc2nnc(Cl)c3ccccc23)cc1`, the z-score is 0.242.

Regarding `Cn1c(=O)c(-c2ccccc2)nc2ccccc21`, the z-score amounted to -0.27.

For the compound `CCOC(=O)Cn1c(=O)oc2cc(S(=O)(=O)Nc3c(C)cc(C)cc3C)ccc21`, the z-score is -0.223.

As for `CCOC(=O)N1CCN(C(=O)CCCn2c(=S)[nH]c3ccccc3c2=O)CC1`, the z-score amounted to -0.357.

Compound `S=c1[nH]nc(-c2ccncc2)n1Cc1ccccc1` showed a z-score of 1.42.

The compound `Cc1ccc(OC(=S)Nc2ccc(O)cc2)cc1` came in with a z-score of 0.0849.

In turn, `CC(C)c1nc(N2CCOCC2)c(C#N)c2c1CCC2` displayed a z-score of 0.532.

`O=C(Nc1ccc(Cl)cc1)C1CCC(=O)N1Cc1ccccc1Cl` (stereo not given) showed a z-score of 0.406.

As to `CCCCOc1ccc(-c2nnn(CC(=O)NCc3ccco3)n2)cc1`, the z-score was 2.02.

Turning to `O=C(N/N=C/c1ccc[nH]1)c1cccc([N+](=O)[O-])c1`, the z-score stood at -0.104.

`CCN1CCN(Cc2cccc(Oc3ccc(Cl)cc3)c2)CC1`: the z-score was 0.924.

Compound `COc1cccc(C(=O)NC(=S)Nc2ccc3c4c(cccc24)CC3)c1` returned a z-score of 2.83.

`O=C(O)CSc1nnnn1-c1ccc2c(c1)OCCO2` yielded a z-score of -0.0806.

`COC(=O)c1ccc(NC(=S)NC2CCCCC2)cc1` had a z-score of 0.1.

On to `CC(C)n1c(=S)[nH]c2ccccc2c1=O`, for which the z-score is 9.16 (active).

In turn, `CC(C)(C)C(=O)Nc1cc(NC(=O)C(C)(C)C)cc(C(=O)Nc2cc(C(=O)O)cc(C(=O)O)c2)c1` registered a z-score of 0.00761.

The compound `Cc1ccc(C)c(NS(=O)(=O)c2c(C)ccc3nsnc23)c1` came in with a z-score of -0.891.

Take `Cc1ccc(C)c(NC(=S)c2nc3ccccc3s2)c1`: the z-score was 8.98 (active).

Take `COc1ccc(C)cc1NC(=S)NNC(=O)c1ccccc1Cl`: the z-score was 0.678.

`Cc1ccc2oc(-c3cccc(NC(=O)c4cc(-n5cnnc5)ccc4Cl)c3)nc2c1` displayed a z-score of -0.0315.

`COc1cccc(/C=N/n2c(=S)n(C)c3ccccc32)c1OC` registered a z-score of 2.32.

In the case of `Cc1cc(/C=C2\SC(=S)NC2=O)c(C)n1C`, the z-score is -0.121.

As to `CC1CCN(C(=O)Cc2nn(C)c(=O)c3ccccc23)CC1`, the z-score was 0.733.

`COc1ccc(NC(=S)NC(NC(=O)c2ccccc2Cl)C(Cl)(Cl)Cl)c([N+](=O)[O-])c1` (stereo not given) showed a z-score of -0.469.

For the compound `CCC(C)N1CC(C(=O)O)CC1=O` (stereo not given), the z-score stood at -0.0459.

With `COc1ccc(N(CC(=O)Nc2nccs2)S(=O)(=O)c2c(C)nn(C)c2C)cc1`, the z-score was 0.0495.

Turning to `O=C(Nc1nc(-c2ccccc2)cs1)c1ccc(Br)o1`, the z-score is 2.96.

As for `CCN(CC)S(=O)(=O)c1ccc(N2CCOCC2)c(NC(=O)Cc2ccccc2)c1`, the z-score stood at -0.339.

`CC12CCC(C(=O)N3CCCc4ccccc43)(CC1=O)C2(C)C` (stereo not given): the z-score is 3.5 (active).

In the case of `CCOC(=O)Cn1c(=O)oc2cc(S(=O)(=O)NCCc3ccc(C)cc3)ccc21`, the z-score is -0.171.

On to `CCC(=O)N(Cc1cc2ccc(C)cc2n2nnnc12)C1CCCCC1`, for which the z-score is -0.401.

Regarding `N#Cc1cc(Oc2cccnc2)c(Oc2cccnc2)cc1C#N`, the z-score was 0.18.

As for `O=C(CSc1nnnn1-c1cccc2c1CCCC2)N1CCCC1`, the z-score is 0.0215.

`O=C(CN1CCCCC1)Nc1cccc(Cl)c1Cl` returned a z-score of -0.108.

Regarding `O=C1C=C(c2ccccc2)C(=O)N1Nc1ccccc1`, the z-score amounted to 0.219.

`CCOc1c2ccc(C(=O)NCc3ccc4c(c3)OCO4)cc2nn1CCOC` gave a z-score of -0.276.

With `N=C(CC1CC(=O)NC(=O)C1)C1=C(O)CCCC1=O`, the z-score stood at 2.31.

Consider `COc1ccc(-c2nnc(NC(=O)C3=COCCO3)o2)cc1`, for which the z-score is 0.731.

Consider `CCCSc1nc2sc3c(c2c(=O)[nH]1)CCN(Cc1ccccc1)C3`, for which the z-score was 3.04 (active).

The compound `O=C(C1CCCCC1)N1CCC(c2nc3ccccc3[nH]2)CC1` gave a z-score of -0.166.

`Cc1onc(-c2c(F)cccc2Cl)c1C(=O)N1C=CC(C(F)(F)F)=NCC1` displayed a z-score of -0.013.

`CC(C)n1c(O)c(N=Nc2ccccn2)c2ccccc21`: the z-score came out at 2.21.

Take `O=C(Cc1ccccc1)N/N=C/c1ccc(OCC(=O)Nc2ccccc2)cc1`: the z-score was found to be -0.147.

For `COc1ccc(Oc2coc3cc(OC(=O)N4CCOCC4)ccc3c2=O)cc1`, the z-score was -0.0315.

`O=C1Nc2ccccc2S/C1=C/Nc1cccc(Cl)c1` came in with a z-score of -0.29.

`COc1ccc(OC)c(NC(=S)NCCC(c2ccccc2)c2ccccc2)c1` registered a z-score of -0.202.

The compound `CCC(Oc1ccccc1)C(=O)N1CCN(C(=O)C(CC)Oc2ccccc2)CC1` (stereo not given) yielded a z-score of -0.159.

`CC(C)n1c(NCCc2ccccc2)nc2c1c(=O)n(C)c(=O)n2C` returned a z-score of 2.39.

`CCOC(=O)c1ccccc1NC(=O)c1cccc(F)c1` came in with a z-score of 0.0409.

In the case of `CC1Cc2ccccc2N1C(=O)CSc1ccccc1` (stereo not given), the z-score came out at -0.501.

The compound `O=C(NCc1ccco1)c1cnn2c(C(F)(F)F)cc(-c3ccccc3)nc12` yielded a z-score of -0.67.

`O=C(Nc1ccc2oc(-c3ccncc3)nc2c1)c1ccccc1F` registered a z-score of -0.225.

`Cc1c(Cl)cccc1NC(=S)NCc1cccn1C` showed a z-score of 0.262.

`CC(=O)NC1(c2nnnn2CCOC(=O)Nc2ccc(Cl)cc2)CCCCC1` came in with a z-score of 0.0804.

Regarding `CCOC(=O)C=Nc1c(N)n(C)c(=O)n(C)c1=O`, the z-score is 2.44.

`Cc1ccc(-n2nnnc2-c2cnn(-c3cccc(F)c3)c2C(F)(F)F)cc1` registered a z-score of 0.0555.

The compound `CCC(=O)Nc1nnc(CSCc2ccc(F)cc2)s1` showed a z-score of 0.0266.

The compound `CCCc1ccc(OCC(O)CN2CCN(c3ccccc3)CC2)cc1` (stereo not given) yielded a z-score of -0.0136.

The compound `CCCCCN1C2=NCCN2c2ccccc21` came in with a z-score of 0.394.

The compound `O=S(=O)(c1ccc(Cl)cc1)N1CCN(C(=S)Nc2ccc(F)c(Cl)c2)CC1` yielded a z-score of 0.862.

In the case of `O=C(Cn1nnc(-c2ccccc2F)n1)Nc1cccc2ncccc12`, the z-score was found to be 2.27.

In the case of `COC(=O)c1cc(OC)c(OC)cc1NC(=S)Nc1cccc(Cl)c1`, the z-score was 0.731.

As to `CCOC(=O)N1CCN(C(=O)CCCn2c(=S)[nH]c3ccc(Br)cc3c2=O)CC1`, the z-score was 1.24.

As for `CC1CCCC(NC(=S)NC(=O)c2cncc(Br)c2)C1C` (stereo not given), the z-score is 6.76 (active).

For the compound `Cc1ccc(S(=O)(=O)CC(C)N2CCN(C3CCCCC3)CC2)cc1` (stereo not given), the z-score is 1.44.

Compound `O=C(Nc1nnc(-c2ccccn2)o1)c1ccc(Br)cc1` came in with a z-score of 2.32.

In turn, `O=C(NNC(=S)NCc1ccccc1)c1ccc(OC(F)F)cc1` gave a z-score of 2.12.

`COc1cc(C(=O)CSc2nncn2C)cc(OC)c1OC` registered a z-score of -0.245.

Take `O=C(NC(=S)Nc1ccc2c(c1)OCCO2)c1cccc(Br)c1`: the z-score is 0.945.

Consider `Cc1ccc(C)c(-n2cc(-c3ccc(Cl)cc3)nc2SCC(=O)NC2CCS(=O)(=O)C2)c1` (stereo not given), for which the z-score is -0.524.

`COc1ccc(CCNC(=O)CCC(=O)N2CCN(S(=O)(=O)c3ccc(Cl)cc3)CC2)cc1OC` returned a z-score of -0.0943.

The values above are taken from PubChem BioAssay AID488969 (Vanderbilt High Throughput Screening Facility, 2010).
